According to PubChem BioAssay (NCATS):
Several values for one entry are separate records, joined by “and”; a condition that tells them apart may be missing. Identical values can stand only once. Records with an inconclusive call do not appear. Where a structure was tested more than once in an assay, its records may differ in their call. Activity calls are given as the source filed them. Calls come from the whole dose curve; as a rule, active = well fitted curve in the direction sought with a large enough effect; inconclusive = small, poorly fitted or top-dose-only effect, or another doubt; inactive = no such curve, though single readings can be large; an effect the other way counts as inactive or inconclusive.

Columns and labels:
[1] = test system: Zika virus NS2B-NS3 protease (linked construct); assay: Primary screen NINDS Rhodamine qHTS for Zika virus inhibitors (AID 1347160); note: nearly all actives have a fitted effect of over 55% in size
Outline: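 In 10 mM Tris-HCl pH 8.0 containing 0.01% Tween 20, linked NS2B-NS3 protease (25 nM final) is exposed to test compounds for 15 min. Cleavage of 1.5 microM Rhodamine110 substrate is tracked by fluorescence over 15 min.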

[2] = qHTS to identify inhibitors of the type 1 interferon - major histocompatibility complex class I in skeletal muscle: primary screen against the NCATS Pharmaceutical Collection (AID 1347407);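 note: luminescence of HiBiT knocked into endogenous HLA-B as interferon-induced MHC class I level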; note: potency is the fitted concentration of half-maximal effect
Outline: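 Luminescence from HiBiT-tagged endogenous HLA-B*08:01 served as the read-out of IFN-beta-induced MHC class I in CRISPR-engineered C25cl48 myoblasts. Cells received 4 ng/ml IFN-beta plus compound (high final 46 uM, […]) for 24 h.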

[3] = biological target: Protein phosphatase 1D (Homo sapiens) (UniProt O15297); assay: RapidFire Mass Spectrometry qHTS Assay for Modulators of WT P53-Induced Phosphatase 1 (WIP1) (AID 1347424);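 note: amount of dephosphorylated VEPPL-S-QETFS peptide product formed by WIP1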; note: potency is the fitted concentration of half-maximal effect;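 for activity change, negative = inhibition: series mostly up to about 63 µM; plate controls were DMSO wells for no effect and GSK830371 inhibitor control at 10 µM for full effect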
Outline: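 WIP1 (10 nM final) was preincubated 1 h at room temperature with compounds in Tris-HCl pH 7.5, 30 mM MgCl2, TCEP, EGTA, BSA; 2 uM VEPPL-pS-QETFS phosphopeptide was added for 5 min, quenched with formic acid, and dephosphorylated product quantified by RapidFire MS.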

[4] = Primary qHTS for inhibitors of La Crosse Virus (LACV) - induced cell death in SH-SY5Y cells (AID 1508616);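 note: top concentration of the series differs between compounds; 0% = infected DMSO wells and 100% = uninfected DMSO wells; higher means more rescue of cells from virus-induced death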
Outline: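 Luminescent ATP readout (ATPLite 1step, 5 min room temperature) measured rescue from LACV-induced death after 6 days of infection at 0.01 MOI; normalized to infected DMSO wells and uninfected DMSO wells.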

[5] = biological target: Calcium and integrin-binding protein 1 (Homo sapiens) (UniProt Q99828); assay: Primary qHTS for Identification of Calcium Integrin Binding Protein 1 (CIB1) Competitor (AID 1508620); note: potency is the fitted concentration of half-maximal effect
Outline: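 Fluorescence polarization competition: CIB1-GST (1 uM final) preincubated with compound 15 min at room temperature, then FITC-labeled alphaIIb peptide (100 nM final) added for another 15 min. Polarization read at Ex 480/Em 540.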

[6] = qHTS to identify inhibitors of the type 1 interferon - major histocompatibility complex class I in skeletal muscle: primary screen against the NCATS LOPAC collection (AID 1347405);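 note: lytic HiBiT luminescence reporting HLA-B protein level; % is set by controls: 0 for no effect and ±100 for the full control effect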
Outline: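 Immortalized human C25cl48 myoblasts with HiBiT knocked into endogenous HLA-B*08:01 were stimulated with 4.0 ng/ml IFN-beta and given compounds in a 7-point, 1:4.3 titration from 46 uM final; after 24 hrs, lytic HiBiT luminescence was read.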

[7] = qHTS for inhibitors of adenylyl cyclases using a fission yeast platform: a pilot screen against the NCATS LOPAC library (AID 1347410);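 note: plate controls were DMSO vehicle for no effect and DPI positive control for full effect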
Outline: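 Fission yeast qHTS: CHP2027 cells (AC9-GNAS-PDE4D2, fbp1-GFP), 5x10^6 cells/mL working density, EMM + His/Lys/Ura; LOPAC at up to 57 µM final; 18 h dark, 30C; GFP by laser cytometry. DPI positive control, DMSO vehicle.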

[8] = qHTS to identify inhibitors of the type 1 interferon - major histocompatibility complex class I in skeletal muscle: primary screen against the NCATS Mechanism Interrogation Plate v5.0 (MIPE) Libary (AID 1347411); note: nearly all actives have a fitted effect of over 65% in size; note: potency is the fitted concentration of half-maximal effect;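 for activity change, negative = inhibition: plate controls were vehicle for no effect and reference inhibitor for full effect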
Outline: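 Immortalized human C25cl48 myoblasts with HiBit knocked into endogenous HLA-B*08:01 were stimulated with 4.0 ng/ml IFN-beta and exposed to compounds (11-point 1:3 titration, top 46 uM final) for 24 hrs at 37 C; HiBiT lytic luminescence measured.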

[9] = biological target: Protein phosphatase 1D (Homo sapiens) (UniProt O15297); assay: Rhodamine-PBP qHTS Assay for Modulators of WT P53-Induced Phosphatase 1 (WIP1) (AID 1347425); note: % of control where 0% means no effect
Outline: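 The read-out is the change in Rhodamine-PBP fluorescence (f1 - f0, ex 525/em 598 nm) as Pi is released, read each minute for 11 min. Final reaction: 5 nM WIP1, 10 uM phosphopeptide VEPPL-pS-QETFS, 10 uM Rh-PBP, 50 mM Tris-HCl pH 7.5, 30 mM MgCl2. Compound was preincubated with enzyme for 1 hour at room temperature.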

[10] = biological target: Calcium and integrin-binding protein 1 (Homo sapiens) (UniProt Q99828); assay: Validation qHTS for Identification of Calcium Integrin Binding protein 1 (CIB1) Competitor (AID 1508618); note: % is set by controls: 0 for no effect and ±100 for the full control effect
Outline: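 CIB1-GST (1 uM final) incubated 15 min at room temperature with compounds (up to 114 uM), then FITC-labelled alphaIIb peptide (100 nM) added. FP read (Ex 480/Em 540) after 15 min, pH 7.4 buffer containing 5 mM CaCl2.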

[11] = Confirmatory screen NINDS Rhodamine qHTS for Zika virus inhibitors (AID 1347161); note: nearly all actives have a fitted effect of over 60% in size; note: potency is the fitted concentration of half-maximal effect;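 for activity change, negative = inhibition: purified Zika NS2B-NS3 protease with linked NS2B cofactor domain and Rhodamine110 peptide substrate; series mostly up to about 110 µM; plate controls were no-inhibitor control for no effect and no-enzyme control for full effect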
Outline: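 Rhodamine110-peptide cleavage (1.5 µM substrate) by 25 nM linked NS2B-NS3 enzyme at pH 8.0 (Tris, Tween 20), after 15 min RT preincubation with compounds; 15-min fluorescence change normalized to controls and Hill-fitted.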

[12] = Vero cells viability qHTS for Zika virus inhibitors (AID 1347167); note: % is set by controls: 0 for no effect and ±100 for the full control effect
Outline: (§1)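 Counter-screen for cytotoxicity of hits from NS2B-NS3 protease qHTS. Overnight-attached cells (2.5 x 10^5 cells/mL, DMEM/4% FBS) were dosed in titration, incubated 24 to 48 hours, then assayed by CellTiter Glo.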

[13] = HepG2 cells viability qHTS for Zika virus inhibitors (AID 1347168); note: % is set by controls: 0 for no effect and ±100 for the full control effect
Outline: as §1

[14] = Validation qHTS assay for inhibitors of Activation Induced Cytidine Deaminase (AID): UDG Counterscreen signal (AID 1347427); note: 0% is about no effect
Outline: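 Counterscreen read of UDG activity (2 U/mL, 4/3x) in the FRET deamination format with AID (1 uM, 4/3x), DJC20/DJC23 substrates (250 nM, 4x), 4 h at room temperature. NaOH stop, fluorescence at 560 ex/665 em.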

[15] = biological target: Single-stranded DNA cytosine deaminase (Homo sapiens) (UniProt Q9GZX7); assay: Validation qHTS assay for inhibitors of Activation Induced Cytidine Deaminase (AID): AID signal (AID 1347429); note: % is set by controls: 0 for no effect and ±100 for the full control effect
Outline: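 AID and UDG were combined and compounds added at final up to 114 uM, then DJC20/DJC23 FRET substrate was added for 4 hr at room temperature. NaOH was then added for 30 min before fluorescence was read at 540/590 nm.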

[16] = Counterscreen qHTS for small molecule stabilizers of the endoplasmic reticulum resident proteome: GLuc-NoTag assay (AID 1508627);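 note: SH-SY5Y cells given compound then 100 nM thapsigargin to empty ER calcium; series mostly up to about 76 µM; 0% = thapsigargin alone and -100% = DMSO vehicle control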
Outline: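 SH-SY5Y cells stably expressing constitutively secreted GLuc (no SERCaMP tag) were pre-incubated 5 h, treated with compound for 19 h, then 100 nM thapsigargin for 4 h at 37C; medium GLuc read by coelenterazine luminescence.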

[17] = Confirmatory qHTS for small molecule stabilizers of the endoplasmic reticulum resident proteome: Secreted ER Calcium Modulated Protein (SERCaMP) assay (AID 1508628);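 note: SH-SY5Y cells given compound 16 h then thapsigargin 100 nM for 4 h; series mostly up to about 76 µM; % is set by controls: 0 for no effect and ±100 for the full control effect; nearly all actives have a fitted effect of over 40% in size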
Outline: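 We seeded SH-SY5Y-GLuc-SERCaMP cells, added compounds (three concentrations in the primary run, eleven up to 76.6 uM in confirmation), incubated 16 h, depleted ER calcium with thapsigargin, and read luciferase 4 h later.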

[18] = test system: Zika virus NS2B-NS3 protease (linked); assay: 384 well plate NINDS AMC confirmatory qHTS for Zika virus inhibitors (AID 1347163); note: potency is the fitted concentration of half-maximal effect; nearly all actives have a fitted effect of over 50% in size
Outline: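 Linked protease 5/30/60 nM final; cpds up to 1 mM final, ~15 min preinc. Substrate Ac-VKTGKR-AMC 30 microM final. RT, dark, 25 min; FI ex 355/em 460; normalized to no-enzyme/no-inhibitor ctrls.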

[19] = test system: Zika virus NS2B-NS3 protease (linked construct); assay: 384 well plate NINDS Rhodamine confirmatory qHTS for Zika virus inhibitors (AID 1347164);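 note: fluorescence from protease cleavage of Ac-LKRR-rhodamine 110 substrate; potency is the fitted concentration of half-maximal effect; nearly all actives have a fitted effect of over 65% in size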
Outline: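 Enzyme (final 5/30/60 nM) + cpd (DMSO), ~15 min; add Ac-LKRR-Rd 10 microM final; 25 min RT, dark; FI ex 485/em 538; normalized to no-enzyme, no-inhibitor ctrls; aprotinin intraplate ctrl.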

[20] = biological target: Calcium and integrin-binding protein 1 (Homo sapiens) (UniProt Q99828); assay: Confirmatory qHTS for Identification of Calcium Integrin Binding Protein 1 (CIB1) Competitor (AID 1508617); note: potency is the fitted concentration of half-maximal effect; nearly all actives have a fitted effect of over 65% in size
Outline: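 Compounds at up to 114 uM final met 1 uM GST-tagged CIB1 for 15 min at room temperature (HEPES pH 7.4, 5 mM CaCl2). FITC-labelled alphaIIb peptide, 100 nM, added; polarization read after 15 min more.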

Calcium and integrin-binding protein 1 (Homo sapiens), sequence (Q99828 whole entry, looked up): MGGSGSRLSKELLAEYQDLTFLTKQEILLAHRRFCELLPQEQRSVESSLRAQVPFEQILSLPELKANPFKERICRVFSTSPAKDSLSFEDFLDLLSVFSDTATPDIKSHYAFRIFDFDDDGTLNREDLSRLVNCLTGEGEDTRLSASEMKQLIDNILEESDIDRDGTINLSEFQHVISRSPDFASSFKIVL
Protein phosphatase 1D (Homo sapiens), sequence (O15297 whole entry, looked up): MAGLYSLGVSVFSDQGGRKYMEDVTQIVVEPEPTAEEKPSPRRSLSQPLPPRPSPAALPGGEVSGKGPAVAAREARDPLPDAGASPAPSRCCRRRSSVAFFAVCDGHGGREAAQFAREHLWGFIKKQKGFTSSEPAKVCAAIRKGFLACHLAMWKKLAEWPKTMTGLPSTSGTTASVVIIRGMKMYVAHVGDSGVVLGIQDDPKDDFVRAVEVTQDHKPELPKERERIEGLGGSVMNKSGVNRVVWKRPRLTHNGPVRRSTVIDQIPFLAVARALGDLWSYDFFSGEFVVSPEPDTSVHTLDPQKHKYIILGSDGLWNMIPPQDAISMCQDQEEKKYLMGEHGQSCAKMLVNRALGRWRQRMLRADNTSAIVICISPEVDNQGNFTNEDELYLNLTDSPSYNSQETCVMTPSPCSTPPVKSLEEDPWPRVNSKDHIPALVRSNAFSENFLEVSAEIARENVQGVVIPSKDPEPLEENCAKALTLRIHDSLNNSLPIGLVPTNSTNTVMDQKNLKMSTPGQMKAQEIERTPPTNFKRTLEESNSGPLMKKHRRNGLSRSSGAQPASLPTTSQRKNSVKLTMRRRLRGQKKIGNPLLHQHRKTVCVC
Single-stranded DNA cytosine deaminase (Homo sapiens), sequence (Q9GZX7 whole entry, looked up): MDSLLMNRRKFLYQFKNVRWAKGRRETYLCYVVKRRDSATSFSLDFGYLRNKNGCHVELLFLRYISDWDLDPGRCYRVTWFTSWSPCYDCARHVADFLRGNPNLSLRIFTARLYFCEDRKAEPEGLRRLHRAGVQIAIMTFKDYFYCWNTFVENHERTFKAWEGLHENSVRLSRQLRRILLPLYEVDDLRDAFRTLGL

COCCCOc1ccnc(CS(=O)c2nc3ccccc3[nH]2)c1C (centres undefined)
39.8 µM (active) and inactive: Potency [5]
inactive: Potency [1] | Potency [2] | Potency [3] | Potency [4]

c1cnc2cc3c(cc2n1)C1CNCC3C1
inactive: Potency [1] | Potency [6] | Potency [2] | outcome [7] | Potency [8] | Potency [3] | outcome [9] | Potency [4] | outcome [10] | Potency [5]

CCCS(=O)c1ccc2nc(NC(=O)OC)[nH]c2c1 (centres undefined)
inactive: Potency [1] | Potency [2] | Potency [8] | Potency [3] | Potency [4] | Potency [5]

Cc1c(OCC(F)(F)F)ccnc1CS(=O)c1nc2ccccc2[nH]1 (centres undefined)
inactive: Potency [11] | Potency [12] | Potency [13] | Potency [6] | Potency [2] | outcome [7] | Potency [8] | Potency [3] | outcome [9] | Potency [14] | outcome [15] | Potency [4] | outcome [10] | Potency [5]

O=C(O)c1cccc(-c2noc(-c3ccccc3F)n2)c1
inactive: Potency [1] | Potency [2] | Potency [8] | Potency [3] | Potency [4] | Potency [5] | Potency [16] | Potency [17]

CCN(CCO)CCCC(C)Nc1ccnc2cc(Cl)ccc12 (centres undefined)
inactive: activity change, negative = inhibition [1] -6.84% [at 4.91 µM] | activity change, negative = inhibition [2] -5.56% [at 3.83 µM] | activity change, negative = inhibition [8] 7.97% [at 5.1 µM] | activity change, negative = inhibition [3] -4.11% [at 6.17 µM] | activity change, negative = inhibition [9] 13.1% [at 4.81 µM] | activity change [4] -0.436% [at 0.431 µM] | Potency [5]

C=C(c1ccc(C(=O)O)cc1)c1cc2c(cc1C)C(C)(C)CCC2(C)C
inactive: Potency [13] | Potency [2] | Potency [4] | Potency [5]
active: Potency [11] 1.96 µM and 2.47 µM | Potency [18] 22.4 µM | Potency [19] 7.94 µM | Potency [3] 4.47 µM

COc1ccccc1N1CCN(CCN(C(=O)C2CCCCC2)c2ccccn2)CC1
inactive: Potency [1] | Potency [6] | outcome [7] | Potency [8] | Potency [14] | outcome [15] | Potency [4] | outcome [10] | Potency [5]

CC(=O)O[C@H]1C(=O)[C@@]2(C)C([C@H](OC(=O)c3ccccc3)[C@]3(O)C[C@H](OC(=O)[C@H](O)[C@@H](NC(=O)c4ccccc4)c4ccccc4)C(C)=C1C3(C)C)[C@]1(OC(C)=O)CO[C@@H]1C[C@@H]2O (some centres undefined)
inactive: Potency [1] | Potency [8] | Potency [14] | outcome [15] | Potency [4] | Potency [5]

CN(C)CCCC1(c2ccc(F)cc2)OCc2cc(C#N)ccc21 (centres undefined)
inactive: Potency [1] | Potency [6] | outcome [7] | Potency [14] | outcome [15] | Potency [4] | outcome [10] | Potency [5]

COc1cc(Nc2c(C#N)cnc3cc(OCCCN4CCN(C)CC4)c(OC)cc23)c(Cl)cc1Cl
active: Potency [2] 7.45 µM | Potency [8] 7.39 µM | Potency [20] 44.7 µM
inactive: Potency [1] | Potency [3] | outcome [9] | Potency [4] | Potency [5]
